In ChEMBL document CHEMBL4513216, “Probing the Open Global Health Chemical Diversity Library for Multistage-Active Starting Points for Next-Generation Antimalarials” (ACS Infect Dis, 2020) one finds INHIBITION data, which are given here for 99 molecules.

The structures appear in SMILES notation. The campaign covered roughly 69,000 compounds. About 8,600 (12%) showed an effect of 50% or more. The sample as a whole holds a higher share of strong results than the screen did.

In the assay the test system is Plasmodium berghei. Description: Screen against P. berghei liver stage (PbLuc), transformed with Luciferase, at 10uM. The assay is classed as functional, HepG2. Particulars: tested at 10 uM.
`O=C(NCc1nnc2n1CCCC2)N1CCc2sccc2C1`: the INHIBITION was determined as 5.7%.
With `Cc1nn(C)c2nc(N(Cc3ccncc3)CC3CCCO3)sc12` (centres undefined), the INHIBITION came to -24%.
As for `O=C(c1ccccc1)N1CCC[C@]2(C[C@@H](OCc3ccncc3)CO2)C1`, the INHIBITION is given as -13.7%.
For the molecule `CN(C)c1nccc(C2CCCN(C(=O)CO)C2)n1` (centres undefined), the INHIBITION amounted to 23.2%.
Regarding `COc1ccccc1CNC(=O)COc1c(C)n(C)ccc1=O`, the INHIBITION worked out at 53.6%.
In the case of `COc1cc(C)ccc1OCCC(=O)N1CCC(C(N)=O)C1` (centres undefined), the INHIBITION is reported as -24.9%.
As for `O=C1CNc2ncnc(Nc3cnn(Cc4ccccc4)c3)c2N1`, the INHIBITION was 34.6%.
To `O=C(c1ccco1)N1C2CCC(O)(CC2)C1CN1CCOCC1` (centres undefined) belongs 17.7%; to `CCc1nnc2n1CCN(C(=O)c1cnn(C)c1C1CC1)C2`, 53.9%; to `Cc1nccn1Cc1nnc(C2CCCN(c3cnccn3)C2)n1C` (centres undefined), 11.5%.
For the molecule `Cc1ncc(CN2CCOC(c3ccc(-c4cnn(C)c4)cn3)C2)s1` (centres undefined), the INHIBITION is listed as -6.92%.
In the case of `CC(=O)N1CCC(c2n[nH]cc2-c2ccnc(N)c2)C1` (centres undefined) it was 37.5%; in that of `Cc1ccc(C(=O)NS(=O)(=O)c2ccccc2Cl)c(=O)[nH]1`, 35.9%.
To `COc1cnc(C2(O)CCN(C(=O)c3ccco3)CC2)c(OC)n1` belongs 29.3%; to `Cc1cc(S(=O)(=O)N(CC(N)=O)CC(C)C)ccc1Br`, 60.3%; to `COc1ncccc1C(=O)N1CC(c2nc(-c3ccccn3)no2)C1`, 33.5%.
In the case of `CC(=O)N1CCCC2(CN(Cc3ccncc3)CCO2)C1` (centres undefined), the INHIBITION was -7.59%.
As to `Cc1nc(CNCc2ccc(N3CCC(CO)CC3)nc2)cs1`, the INHIBITION is recorded as -11.6%.
To `COc1cc(CN2CCCC2)ccc1Oc1ccc2c(c1)CC(CN)O2` (centres undefined) belongs 69%; to `CC(C)Cc1cc(NC(=O)c2ccc3[nH]nnc3c2)n(C)n1`, 1.45%; to `Cc1cc(C)nc(NCCC(=O)NCCn2ccc3ccccc32)n1`, 41.5%.
With `CCOc1ccccc1NC(=O)N(CCO)Cc1ccsc1`, the INHIBITION was -8.51%.
In the case of `CN1CCCN(C(=O)NCc2cccnc2-n2cccn2)CC1`, the INHIBITION is given as 52.3%.
For the molecule `O=C(Cc1cccs1)NS(=O)(=O)c1cccc2cnccc12`, the INHIBITION is listed as 36.3%.
Turning to `CCOCCN1CCN(C=C2NN=C(c3occc3C)O2)CC1`, the INHIBITION turned out to be 70.3%.
As to `Cc1nc[nH]c1CN1CCCC12CCN(c1ccccn1)CC2`, the INHIBITION was found to be 20.9%.
`CCNc1ncc(CN2C[C@H](C3CC3)[C@@H](N)C2)cn1`: the INHIBITION turned out to be 23.9%.
As to `CN(C)CCN1C(=O)CCCC12CCCN(Cc1cccs1)C2` (centres undefined), the INHIBITION worked out at -3.58%.
Turning to `O=C(C[S+]([O-])Cc1c(F)cccc1Cl)N1CCc2sccc2C1` (centres undefined), the INHIBITION came out at -10.9%.
On to `O=S(=O)(N1CCCC1)N1CC[C@H](c2ccccc2)[C@H]2NCCCC[C@H]21`, for which the INHIBITION came out at 52%.
Take `Cc1ccc(CN2CCOC3(CCN(C(=O)C4CCOC4)CC3)C2)cc1` (centres undefined): the INHIBITION amounted to 39.3%.
`CCC1=NN2C(=N)C(=Cc3cccn3-c3ccc(Cl)cc3)C(=O)N=C2S1`: the INHIBITION is listed as 76.7%.
On to `O=C(c1cc(Cl)c[nH]c1=O)N1C[C@H]2CC[C@@H](C1)N(Cc1ccccc1)C2`, for which the INHIBITION was found to be -28.7%.
Turning to `Cc1noc(C)c1C[S+]([O-])Cc1cn2cccc(C)c2n1` (centres undefined), the INHIBITION is given as -41.7%.
As to `Cc1cc(C)nc(NC2CCC(=O)N(C)C2)n1` (centres undefined), the INHIBITION is listed as 11.5%.
As to `Cc1ccc(CN2CCOCC2c2[nH]ncc2C)cn1` (centres undefined), the INHIBITION is recorded as 13.635%.
As to `O=C(NCCc1c[nH]cn1)c1ccc2c(c1)C(=O)N(C1CCCC1)C2=O`, the INHIBITION is on record as 36.6%.
For `CC(C)C1CN(S(=O)(=O)N(C)C)CCCN1Cc1ccc(F)cc1` (centres undefined), the INHIBITION was found to be 12.8%.
On to `CCC(=O)NC1CCCN(C(=O)Nc2cc(-c3ccccc3)on2)C1` (centres undefined), for which the INHIBITION was 52.6%.
With `CCn1cc(C(=O)Nc2ccccc2C(=O)OC)cn1`, the INHIBITION is on record as 21.5%.
Take `COc1ccccc1OCC(=O)NS(=O)(=O)c1cc(F)ccc1F`: the INHIBITION was 5.14%.
`O=C(c1ccc(F)cc1)N1CCN2C[C@H](OCc3cccnc3)C[C@H]2C1`: the INHIBITION was determined as 82.3%.
`O=S(=O)(NCC1COc2ccccc2C1)N1CCCC1` (centres undefined): the INHIBITION is reported as -30%.
Consider `Cn1nc(C(=O)NC2CCCCC2)cc1NC(=O)C1CC1`, for which the INHIBITION stood at 53.5%.
Regarding `O=C(c1cncc(NCC2COc3ccccc3C2)n1)N1CCCCC1` (centres undefined), the INHIBITION worked out at 0.348%.
For `CCC(CC)n1nc(C)cc1NC(=O)C1CCCO1` (centres undefined), the INHIBITION is on record as -56.4%.
On to `CC(=O)NCCNC(=O)C1(N2CCCCC2)Cc2ccccc2C1`, for which the INHIBITION is on record as -46.4%.
As to `O=C1CO[C@H]2CN(C3CCOCC3)C[C@H]2N1Cc1ccc(F)cc1`, the INHIBITION was 4.82%.
For `Cc1cc(C(=O)N2CCCN(c3nccs3)CC2)c(C)n1C(C)C`, the INHIBITION turned out to be -26.3%.
In the case of `CC(C)NC(=O)N1CCOC2(CCCN(c3ncccc3F)C2)C1` (centres undefined), the INHIBITION is given as 2.58%.
In the case of `Cc1cc(C2CCCN(C(=O)c3ccc(Cl)o3)C2)n[nH]1` (centres undefined) it was 42.9%; in that of `Cc1nc2cc(C(=O)N(CCC#N)CC3CCCO3)ccc2[nH]1` (centres undefined), -0.371%; in that of `c1ccc(-n2nnnc2CNCc2ccc3c(c2)OCCO3)cc1`, 34.9%.
On to `CS(=O)(=O)NC1CC(=O)N(c2ccccc2Cl)C1` (centres undefined), for which the INHIBITION turned out to be 28.7%.
As to `Cc1ccc(N(C)[C@@H]2CC[C@@H]3CN(C(=O)Cc4cccs4)C[C@@H]32)nn1`, the INHIBITION amounted to -3.02%.
On to `CS(=O)(=O)N1CC2(CCN(Cc3ccccn3)C2)Cc2ccccc21` (centres undefined), for which the INHIBITION was 14.3%.
For the molecule `CCc1ncc(CN2CCC(O)(c3ccccc3F)CC2)cn1`, the INHIBITION was 18.2%.
As for `O=C(NCc1cn2c(n1)CN(Cc1cccnc1)CC2)C1CCC1`, the INHIBITION is on record as 26.3%.
In the case of `O=C1CCC2(CCCN(Cc3nccs3)C2)N1CC1CC1` (centres undefined), the INHIBITION was 36.9%.
As to `CCN(CC)C(=O)Cn1ccc2cc(NC(C)=O)ccc21`, the INHIBITION turned out to be -37.31%.
In the case of `CN1CCC(NC(=O)NCCNc2ccccn2)CC1` it was 16.1%.
`CC(=O)N1CCC(Cc2nccnc2-c2ccnn2C)CC1`: the INHIBITION stood at 4.41%.
Take `CC(=O)N1CC2(CCCC2)c2ccccc21`: the INHIBITION amounted to 7.21%.
To `CS(=O)(=O)NC[C@]12COC[C@H]1CN(C(=O)CC1CCCC1)C2` belongs 14%; to `C=Cn1ncc(CN2C[C@@H]3C[C@@H](O)CN3C[C@@H]2Cc2ccccc2)c1C`, 42.6%.
To `COCC1Cn2nnc(-c3cnn(C)c3)c2CN1Cc1ccco1` (centres undefined) belongs 11.8%; to `Cc1noc(C(C)C)c1C(=O)N1CCC(n2cccn2)CC1`, 26.5%.
`CN1CCc2c(C#N)c(NCC3CCCO3)n3cnnc3c2C1` (centres undefined): the INHIBITION was -1.45%.
In the case of `c1cc(CN2CCCC(c3noc(C4CC4)n3)C2)no1` (centres undefined), the INHIBITION is 51.6%.
For `COc1ccc(C(=O)Nc2ccccc2C(C)C)c(OC)n1`, the INHIBITION was -17.2%.
Consider `O=C(CSc1ccncc1)N1C[C@@H]2CC[C@H]1CN(Cc1cccnc1)C2`, for which the INHIBITION was 9.54%.
Consider `COc1ccccc1OCC(=O)NS(=O)(=O)c1ccc(F)cc1F`, for which the INHIBITION worked out at 63.3%.
On to `Cc1cnc(C(=O)N2C[C@H]3CN(Cc4nccs4)C[C@H]3C2)cn1`, for which the INHIBITION worked out at 81.5%.
In the case of `COC(=O)c1cc(OCC2CCC2)cc(C(=O)NC2CCC(O)CC2)c1` (centres undefined) it was 7.12%; in that of `O=C(Nc1cc(CSCCO)ccn1)c1ccc(Cl)o1`, 38.3%.
Consider `CCc1nc(NC2CCCN(C(=O)C3CC3)C2)c2cnn(C)c2n1` (centres undefined), for which the INHIBITION was 16%.
To `O=C(NC1CC1)c1ccn(COc2c(Cl)cccc2Cl)n1` belongs 43.3%; to `CCOC(=O)c1s/c(=N\C(=O)COc2cnc(C)cc2O)[nH]c1C`, 3.52%.
For the molecule `CCn1nc(C)c(CN(Cc2ccccn2)Cc2ccccc2Cl)c1C`, the INHIBITION worked out at 50.8%.
On to `Cc1ccc(CN(CCCn2ccnc2)Cc2c[nH]nc2C(C)(C)C)s1`, for which the INHIBITION is 70.1%.
To `Cc1nc(C(=O)N2CC(C)Sc3ccccc32)cs1` (centres undefined) belongs 56.8%; to `Cc1occc1C(=O)NC1CCN(C(=O)Nc2cccnc2)CC1`, 46.3%; to `COc1ccc(NCCC(=O)NCc2cccnc2N(C)C)cc1`, -14.9%.
To `CC(=O)N(C)Cc1ncn2c1CN(C(=O)CC1CC1)CCC2` belongs -31.2%.
Take `CCc1nnc(CN(C)c2cc(C)nc3c(C)c(C)nn23)o1`: the INHIBITION was 36.7%.
`Fc1ccc(CN2CCO[C@H]3[C@H](OCCN4CCCC4)CC[C@@H]32)cc1`: the INHIBITION turned out to be 15.1%.
For the molecule `Cc1cccc(C(=O)N2C[C@@H]3OCCN(C(C)C)[C@@H]3C2)n1`, the INHIBITION worked out at 18.8%.
Turning to `Cc1cnn(CCNCC(=O)NC(c2ccccc2)c2ccccc2)c1`, the INHIBITION was -18.9%.
In the case of `CC(C)n1ncc2cc(NC(=O)N3CCC(N4CCCC4)C3)cnc21` (centres undefined) it was 53.3%; in that of `CC1CCN(CC2CCCN(C(=O)Nc3ccccn3)C2)CC1` (centres undefined), 55%.
As to `Cc1nnsc1CN1C[C@@H]2CC[C@H]1CN(Cc1ccccn1)C2`, the INHIBITION turned out to be -15.3%.
Take `O=C(CCCc1cccs1)N1CCC(N2CCNC2=O)CC1`: the INHIBITION is listed as 70.8%.
As for `CC1N(CC2CC2)C(=O)COC12CCN(Cc1nccs1)CC2` (centres undefined), the INHIBITION amounted to 31.8%.
On to `Cc1nc(O)c2nnn(C[C@H]3CCCN3C(=O)c3ccc(F)cc3)c2n1`, for which the INHIBITION was found to be 8.72%.
In the case of `Cc1ccc(C(=O)NC2CCN(Cc3cccc4c3OCCO4)CC2)s1` it was 33.8%.
To `CC(C)c1noc(CN2CCN(C(=O)c3ccncc3F)CC2)n1` belongs -29.1%; to `NC(=O)N1CCC(NCc2cc(C(F)(F)F)ccc2Cl)CC1`, 17.8%; to `CCN(CC1CCOCC1)C(=O)CCNC(=O)c1ccccc1F`, 32.2%.
In the case of `CCc1nn(C)c(Cl)c1CN1CCC(c2cc(O)nc(C)n2)CC1`, the INHIBITION is listed as 3.96%.
